Results on 61 compounds are retold here after ChEMBL document CHEMBL4513146, “CO-ADD screening of Karazin Kharkiv National University (Ukraine) compounds”.

The term Inhibition denotes the change of the read-out against control, counted positive when it falls.

Results with a measured potency or affinity are listed apart.

One test deals with Klebsiella pneumoniae. The following applies: Concentration 32 ug.mL-1;; ASSAY_TEST Inhibition of Bacterial Growth; detection method Absorption (OD600); MEDIA CAMHB; plate type 384well; NBS; CORNING #3640; time 18 hr.
The subject of another test is Candida albicans. The following applies: Concentration 32 ug.mL-1; ASSAY_TEST Inhibition of Fungal Growth; detection method Absorption (OD530).
The subject of the next test is Cryptococcus neoformans. The following applies: Concentration 32 ug.mL-1; ASSAY_TEST Inhibition of Fungal Growth; detection method Resazurin; Absorption (OD600-OD570); plate type 384well; NBS; CORNING #3640. (In general: The colour change of resazurin is a common sign of viable cells or microbes.)

Consider `COc1cc(OC)c(NC(=O)Cn2nc3c(SC4CCCCC4)nccn3c2=O)cc1Cl`, for which the Inhibition in the test on Klebsiella pneumoniae is given as 9.62%; with Candida albicans, 7.28%; in the test on Cryptococcus neoformans, -20.84%.
The corresponding values for `CCCCOc1ccc(-c2cc3c4nnc(SCC(=O)Nc5cccc(C(C)=O)c5)n4ccn3n2)cc1` are 9.96%, 5.2% and -6.36%.
The corresponding values for `Cc1cc(C)c(NC(=O)Cn2nc3ccc(-c4ccc(C)c(C)c4)nn3c2=O)c(C)c1` are -8.22%, 0.76% and -13.99%.
Take `Cc1ccc(Cl)cc1NC(=O)Cn1nc2c3c4c(sc3ncn2c1=O)CCCCC4`: the results for the Inhibition in the test on Klebsiella pneumoniae, with Candida albicans and with Cryptococcus neoformans were 13.99%, 1.16% and -31.5%, respectively.
On the same counts, the results for `CCOc1ccc(C(=O)Cn2nc3n(Cc4ccccc4OC)c(=O)c4sccc4n3c2=O)cc1` are 8.36%, 6.12% and -29.81%.
On the same counts, the results for `CCCCOc1ccc(-c2cc3c4nnc(SCC(=O)Nc5ccccc5F)n4ccn3n2)cc1` are -0.1%, 7.26% and -10.98%.
As to `Cc1cccc(Oc2nc3ccccc3n3c(=O)n(CC(=O)Nc4cccc(C#N)c4)nc23)c1C`, the values for the Inhibition in the test on Klebsiella pneumoniae, in the test with Candida albicans and in the test on Cryptococcus neoformans were 4.26%, 5.6% and -21.56%, respectively.
The corresponding values for `COc1ccc(-c2cc3c4nnc(CCC(=O)NCc5cccs5)n4ccn3n2)cc1` are 6.72%, -0.32% and -11.02%.
The corresponding values for `CC(C)c1ccc(Cn2c(=O)c3sccc3n3c(SCc4cccc(C(F)(F)F)c4)nnc23)cc1` are 5.43%, -0.58% and -12.8%.
The corresponding values for `CCCc1nnc2c(=O)n(CC(=O)Nc3cccc(Br)c3)c3ccccc3n12` are 0.59%, 0.12% and -38.92%.
Take `Cc1ccc(NC(=O)Cn2nc3ccc(SCc4ccc(Cl)cc4)nn3c2=O)cc1C`: the Inhibition is 8.36% with Klebsiella pneumoniae, 3.97% in the test on Candida albicans and -21.31% in the test on Cryptococcus neoformans.
On the same counts, the results for `COc1cccc(-n2ccn3c(SCC(=O)NCc4ccco4)nnc3c2=O)c1` are 16.06%, 4.76% and -13.76%.
On the same counts, the results for `O=C(Cn1nc2c(Oc3ccccc3)nccn2c1=O)Nc1ccccc1F` are -3.78%, -2.47% and -4.07%.
The corresponding values for `COc1cccc(-n2ccn3c(SCC(=O)c4c(C)[nH]c5ccccc45)nnc3c2=O)c1` are 9.67%, 3.81% and -9.48%.
Take `CC(C)(C)OC(=O)N1CCC(NC(=O)CCc2nnc3ccc(-c4ccccc4)nn23)CC1`: the Inhibition with Klebsiella pneumoniae was 12.09%; with Candida albicans it was 0.97%; with Cryptococcus neoformans it was -4.02%.
On the same counts, the results for `COc1cccc(Sc2nc3ccccc3n3c(=O)n(CC(=O)Nc4c(C)cc(C)cc4C)nc23)c1` are 4.89%, -0.39% and -17.68%.
The corresponding values for `Cc1nnc2ccc(S(=O)(=O)N(Cc3cccc(F)c3)c3cc(F)cc(F)c3)cn12` are 10.98%, -1.03% and -12.8%.
On the same counts, the results for `Cc1cc(C)cc(N(Cc2ccccc2F)S(=O)(=O)c2cccn3c(C)nnc23)c1` are 2.04%, 1.9% and -4.5%.
Take `CC(=O)c1ccc(NC(=O)Cn2nc3ccc(Sc4ccccc4)nn3c2=O)cc1`: the Inhibition is listed as -6.33% in the test with Klebsiella pneumoniae, 15.65% in the test on Candida albicans and -7.51% with Cryptococcus neoformans.
`CCCCc1ccc(NC(=O)Cn2nc3c(Sc4ccccc4)nccn3c2=O)cc1`: the Inhibition is recorded as 5.15% in the test on Klebsiella pneumoniae, 28.09% with Candida albicans and -10.74% with Cryptococcus neoformans.
On the same counts, the results for `CCOc1ccccc1NC(=O)Cn1nc2c(Oc3cccc(OC)c3)nccn2c1=O` are 8.86%, 0.7% and -8.27%.
As for `COc1cc(OC)c(NC(=O)Cn2nc3c(Oc4ccccc4)nccn3c2=O)cc1Cl`, the Inhibition was -10.94% in the test with Klebsiella pneumoniae, 2.58% with Candida albicans and -9.36% in the test on Cryptococcus neoformans.
As for `CSc1cccc(NC(=O)Cn2nc3c(Sc4ccc(C)cc4C)nccn3c2=O)c1`, the Inhibition with Klebsiella pneumoniae is given as -1.53%; in the test with Candida albicans it was 2.24%; in the test on Cryptococcus neoformans, -22%.
With `COc1cccc(NC(=O)Cn2c(=O)c3nnc(C(C)C)n3c3ccccc32)c1`, the figures for the Inhibition in the test with Klebsiella pneumoniae, with Candida albicans and in the test on Cryptococcus neoformans were 16.14%, 3.17% and -13.4%, respectively.
The corresponding values for `COc1ccc(-c2cc3c4nnc(CCC(=O)NCc5ccccc5Cl)n4ccn3n2)cc1` are 3.58%, 1.3% and -11.66%.
The corresponding values for `COc1cccc(-n2ccn3c(SCC(=O)c4c[nH]c5ccc(OC)cc45)nnc3c2=O)c1` are 12.06%, 5.77% and -34.12%.
As for `O=C(Cn1nc2c(Sc3cccc(F)c3)nccn2c1=O)Nc1ccc(Br)cc1`, the Inhibition is listed as 4.85% in the test on Klebsiella pneumoniae, 1.59% with Candida albicans and -3.57% in the test with Cryptococcus neoformans.
For the compound `Cc1ccc(F)cc1NC(=O)CSc1nnc2ccc(C(=O)Nc3cccc(F)c3)cn12`, the Inhibition with Klebsiella pneumoniae was 2.35%; in the test on Candida albicans it was -0.79%; in the test on Cryptococcus neoformans it was -3.99%.
Turning to `Cc1ccc(CNC(=O)Cn2nc3c(SC4CCCCC4)nccn3c2=O)cc1`, the Inhibition in the test on Klebsiella pneumoniae is recorded as 14.28%; in the test on Candida albicans it was -1.05%; with Cryptococcus neoformans it was -11.99%.
In the case of `Cc1ccc(-c2ccc3nn(Cc4ccc(F)cc4Cl)c(=O)n3n2)cc1C`, the Inhibition in the test on Klebsiella pneumoniae is listed as 16.15%; with Candida albicans it was -0.6%; in the test with Cryptococcus neoformans it was -24.45%.
On the same counts, the results for `Cc1ccc(NC(=O)Cn2nc3ccc(SC(C)(C)C)nn3c2=O)cc1Cl` are 12.42%, 1.72% and -28.11%.
On the same counts, the results for `CCc1ccc(NC(=O)Cn2nc3c(Sc4ccccc4)nccn3c2=O)cc1` are 6.05%, 4.46% and -8.51%.
As for `CC(C)CCNC(=O)Cn1nc2n(CC(C)C)c(=O)c3sccc3n2c1=O`, the Inhibition with Klebsiella pneumoniae is on record as 9.99%; in the test with Candida albicans it was -0.63%; in the test on Cryptococcus neoformans it was -16.87%.
On the same counts, the results for `CCc1nnc2c(SCC(=O)Nc3ccc(Cl)cc3)nc3ccccc3n12` are 3.4%, 9.64% and -3.51%.
For the compound `O=c1c2nnc(-c3ccc([N+](=O)[O-])cc3)n2ccn1-c1ccc(F)c(F)c1`, the results for the Inhibition in the test on Klebsiella pneumoniae, in the test with Candida albicans and in the test on Cryptococcus neoformans were 12.52%, 2.2% and -9.46%, respectively.
On the same counts, the results for `Cc1ccc(NC(=O)CSc2nnc3ccc(C(=O)Nc4cccc(F)c4)cn23)c(C)c1` are 2.38%, 9.81% and -2.98%.
As for `Cc1ccc(Cl)cc1NC(=O)Cn1nc2c(SC3CCCCC3)nccn2c1=O`, the Inhibition is on record as 10.4% in the test on Klebsiella pneumoniae, -0.14% in the test on Candida albicans and -28.24% in the test with Cryptococcus neoformans.
The corresponding values for `COc1cccc(-c2nc(CSc3nc4ccccc4n4c(C)nnc34)c(C)o2)c1OC` are 8.41%, 0.37% and -19.84%.
The corresponding values for `COc1ccc(NC(=O)Cn2nc3ccc(SC(C)C)nn3c2=O)cc1OC` are 9.91%, 1.32% and -1.1%.
`CCc1nnc2ccc(S(=O)(=O)N(Cc3ccc(F)cc3)c3ccccc3)cn12`: the Inhibition with Klebsiella pneumoniae is on record as -0.12%; in the test on Candida albicans it was -0.14%; in the test with Cryptococcus neoformans it was -7.1%.
For `Cc1cccc(-c2nc(CSc3nc4ccccc4n4c(C)nnc34)c(C)o2)c1`, the Inhibition in the test with Klebsiella pneumoniae is given as 10.71%; with Candida albicans it was 3.22%; with Cryptococcus neoformans, -23.71%.
The corresponding values for `COc1cccc(CN(c2ccc(Cl)cc2)S(=O)(=O)c2ccc3nncn3c2)c1` are 6.15%, 2.49% and -6.94%.
On the same counts, the results for `COc1cccc(Oc2nccn3c(=O)n(CC(=O)NCc4cccs4)nc23)c1` are 11.61%, 0.8% and -9.44%.
`CC(C)c1nnc2c(SCC(=O)Nc3ccc(C#N)cc3)nc3ccccc3n12`: the Inhibition in the test on Klebsiella pneumoniae is listed as 10.23%; with Candida albicans it was 0.55%; in the test on Cryptococcus neoformans, -7.9%.
With `Cc1ccc(-c2noc(Cn3nc4ccc(-c5ccccc5)nn4c3=O)n2)cc1`, the results for the Inhibition with Klebsiella pneumoniae, in the test with Candida albicans and in the test on Cryptococcus neoformans were 1.24%, 8.52% and -15.81%, respectively.
Regarding `Cc1ccc(C)c(S(=O)(=O)Nc2ccc3nncn3n2)c1`, the Inhibition in the test with Klebsiella pneumoniae is given as 4.11%; in the test on Candida albicans, 0.56%; with Cryptococcus neoformans, -3.83%.
As for `CC1CCc2c(sc3ncn4c(=O)n(CC(=O)Nc5ccc6c(c5)CCC6)nc4c23)C1` (stereo not drawn), the Inhibition in the test on Klebsiella pneumoniae is listed as 13.08%; in the test on Candida albicans it was 4.62%; with Cryptococcus neoformans it was -27.54%.
The corresponding values for `COc1ccc(NC(=O)Cn2nc3c(Oc4ccc(C)cc4)nccn3c2=O)cc1Cl` are 0.22%, 18.79% and -4.53%.
On the same counts, the results for `Cc1ccc(NC(=O)CSc2nc3ccccc3n3c(C(C)C)nnc23)c(Cl)c1` are 0.92%, 27.99% and -3.15%.
The corresponding values for `CCc1nnc2c(S(=O)(=O)N(Cc3cccc(OC)c3)c3cccc(C)c3)cccn12` are 0.84%, 7.06% and -5.34%.
As to `CCOc1ccc(-n2ccn3c(SC(C)C(=O)Nc4ccc(OC)cc4)nnc3c2=O)cc1` (stereo not drawn), the Inhibition with Klebsiella pneumoniae was 5.17%; in the test on Candida albicans it was 4.23%; with Cryptococcus neoformans, -11.44%.
On the same counts, the results for `O=S(=O)(c1ccc2nncn2c1)N(Cc1ccccc1)c1ccc(F)c(F)c1` are 5.23%, 3.55% and -6.45%.
Turning to `CCC(Sc1nnc2c(=O)n(-c3ccc(C)c(C)c3)ccn12)C(=O)Nc1ccccc1C` (stereo not drawn), the Inhibition in the test on Klebsiella pneumoniae is reported as 15.08%; in the test on Candida albicans it was 1%; with Cryptococcus neoformans it was -9.85%.
With `COc1ccccc1NC(=O)Cn1nc2c(Sc3ccccc3)nccn2c1=O`, the Inhibition is given as -2.04% in the test on Klebsiella pneumoniae, 1.31% with Candida albicans and -4.93% in the test on Cryptococcus neoformans.
On the same counts, the results for `COc1ccc(OC)c(NC(=O)Cn2nc3c(Sc4ccccc4)nc4ccccc4n3c2=O)c1` are 8.31%, 2.83% and -24.8%.
The corresponding values for `CCCCc1ccc(NC(=O)Cn2nc3c(N4CC(C)CC(C)C4)nccn3c2=O)cc1` (stereo not drawn) are 3.89%, 4.16% and -10.16%.
On the same counts, the results for `CCOc1ccc(-c2nc(CSc3nc4ccccc4n4c(C(C)C)nnc34)c(C)o2)cc1` are 2.25%, -0.51% and -14.56%.
Consider `Cc1cccc(C)c1NC(=O)CSc1nnc2c3cc(-c4ccccc4)nn3ccn12`, for which the Inhibition was -14.45% in the test on Klebsiella pneumoniae, -0.49% with Candida albicans and -6.46% in the test with Cryptococcus neoformans.
Take `COc1ccc(NC(=O)c2ccc3nn(CC(=O)Nc4ccc(S(C)(=O)=O)cc4)c(=O)n3c2)cc1`: the Inhibition is listed as 1.84% with Klebsiella pneumoniae, 15.13% in the test with Candida albicans and -4.16% with Cryptococcus neoformans.
On the same counts, the results for `Cc1ccc(-n2ccn3c(=O)n(Cc4c(F)cccc4Cl)nc3c2=O)cc1C` are 16.81%, 1.02% and -16.44%.
The corresponding values for `Cc1ccc(Oc2nccn3c(=O)n(CC(=O)NCc4cccs4)nc23)cc1` are 11.41%, 2.18% and -8.11%.
